Laboratory results from PubChem BioAssay AID1159580 (chemical genetic matrix, 2015).
Several values for one entry are separate records, joined by “and”; a condition that tells them apart may be missing. Equal values may be shown once. Hit rate of the full screen: of about 5,500 compounds, about 2,000 (36%) were called active. Not shown: some 18% with an inconclusive outcome. Cut-off read from the data, not from the text of the source: active = normalized growth mostly below about 0.91 (no sharp cut-off); inconclusive = no clear call, values can overlap the other calls; inactive = mostly above about 0.92. This is one part of the list. Some structures have more than one record in an assay (separate samples or runs), and their calls can disagree.

Assay: chemical genetic growth profiling, strain panel (AID 1159580);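 note: tested at 20 µM; growth read once vehicle control cultures reached saturation at 30 °C; 1 = growth at the plate median or of vehicle wells; lower values mean less growth of the strain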
Details: growth OD

O=C(Nc1ccc([N+](=O)[O-])cc1Cl)c1cc(Cl)ccc1O
normalized growth (S. cerevisiae deletion strains, locus YJR075W, strain HOC1, stronger effect = lower value): 0.815 (active) and 0.99 (inactive)
normalized growth (S. cerevisiae deletion strains, locus YKL009W, strain mrt4, stronger effect = lower value): 1.2 [resistant] (active)
normalized growth (S. cerevisiae deletion strains, locus YKL068W, stronger effect = lower value): 1 (inactive)
normalized growth (S. cerevisiae deletion strains, locus YKL085W, strain MDH1 (second series), stronger effect = lower value): 1.04 (inactive)
normalized growth (S. cerevisiae deletion strains, locus YKL085W, strain MDH1, stronger effect = lower value): 1.04 (inactive)
normalized growth (S. cerevisiae deletion strains, locus YKL160W, strain elf1, stronger effect = lower value): 0.773 (active)
normalized growth (S. cerevisiae deletion strains, locus YKR001C, strain vps1, stronger effect = lower value): 0.459 (active)
normalized growth (S. cerevisiae deletion strains, locus YKR026C, strain gcn3, stronger effect = lower value): 0.978 (inactive)
normalized growth (S. cerevisiae deletion strains, locus YKR091W, strain srl3, stronger effect = lower value): 0.938 (inactive)
normalized growth (S. cerevisiae deletion strains, locus YLL001W, strain dnm1, stronger effect = lower value): 0.971 (inactive)
normalized growth (S. cerevisiae deletion strains, locus YLL026W, stronger effect = lower value): 0.939 (inactive)
normalized growth (S. cerevisiae deletion strains, locus YLL041C, strain sdh2, stronger effect = lower value): 0.931 (inactive)
normalized growth (S. cerevisiae deletion strains, locus YLR027C, strain aat2, stronger effect = lower value): 0.92 (active)
normalized growth (S. cerevisiae deletion strains, locus YLR039C, strain RIC1, stronger effect = lower value): 0.289 (active)
normalized growth (S. cerevisiae deletion strains, locus YLR058C, strain SHM2, stronger effect = lower value): 0.948 (inactive)
normalized growth (S. cerevisiae deletion strains, locus YLR102C, strain apc9, stronger effect = lower value): 1 (inactive)
normalized growth (S. cerevisiae deletion strains, locus YLR113W, strain HOG1, stronger effect = lower value): 1.01 (inactive)
normalized growth (S. cerevisiae deletion strains, locus YLR221C, strain rsa3, stronger effect = lower value): 0.906 (active)
normalized growth (S. cerevisiae deletion strains, locus YLR258W, strain gsy2, stronger effect = lower value): 0.977 (inactive)
normalized growth (S. cerevisiae deletion strains, locus YLR262C, strain YPT6 (second series), stronger effect = lower value): 0.241 (active)
normalized growth (S. cerevisiae deletion strains, locus YLR262C, strain YPT6, stronger effect = lower value): 0.193 (active)
normalized growth (S. cerevisiae deletion strains, locus YLR268W, strain sec22, stronger effect = lower value): 0.964 (inactive)
normalized growth (S. cerevisiae deletion strains, locus YLR320W, strain mms22, stronger effect = lower value): 0.833 (active)
normalized growth (S. cerevisiae deletion strains, locus YLR330W, strain CHS5, stronger effect = lower value): 0.942 (inactive)
normalized growth (S. cerevisiae deletion strains, locus YLR342W, strain FKS1 (second series), stronger effect = lower value): 0.667 (active)
normalized growth (S. cerevisiae deletion strains, locus YLR342W, strain FKS1, stronger effect = lower value): 0.967 (inactive)
normalized growth (S. cerevisiae deletion strains, locus YLR357W, strain rsc2, stronger effect = lower value): 1.02 (inactive)
normalized growth (S. cerevisiae deletion strains, locus YLR370C, strain arc18, stronger effect = lower value): 0.949 (inactive)
normalized growth (S. cerevisiae deletion strains, locus YLR371W, strain rom2, stronger effect = lower value): 1 (inactive)
normalized growth (S. cerevisiae deletion strains, locus YLR384C, strain iki3, stronger effect = lower value): 1.09 [resistant] (active)
normalized growth (S. cerevisiae deletion strains, locus YLR418C, strain cdc73, stronger effect = lower value): 0.793 (active)
normalized growth (S. cerevisiae deletion strains, locus YML016C, strain PPZ1, stronger effect = lower value): 0.975 (inactive)
normalized growth (S. cerevisiae deletion strains, locus YML120C, strain ndi1, stronger effect = lower value): 0.975 (inactive)
normalized growth (S. cerevisiae deletion strains, locus YML124C, strain tub3, stronger effect = lower value): 1.17 [resistant] (active)
normalized growth (S. cerevisiae deletion strains, locus YMR058W, strain fet3, stronger effect = lower value): 0.966 (inactive)
normalized growth (S. cerevisiae deletion strains, locus YMR078C, strain ctf18, stronger effect = lower value): 1.17 [resistant] (active)
normalized growth (S. cerevisiae deletion strains, locus YMR125W, strain sto1, stronger effect = lower value): 0.999 (inactive)
normalized growth (S. cerevisiae deletion strains, locus YMR129W, stronger effect = lower value): 0.937 (inactive)
normalized growth (S. cerevisiae deletion strains, locus YMR205C, strain PFK2, stronger effect = lower value): 0.759 (active)
normalized growth (S. cerevisiae deletion strains, locus YMR223W, strain ubp8, stronger effect = lower value): 1.09 (inactive)
normalized growth (S. cerevisiae deletion strains, locus YMR231W, strain pep5, stronger effect = lower value): 0.901 (active)
normalized growth (S. cerevisiae deletion strains, locus YMR263W, strain SAP30, stronger effect = lower value): 0.991 (inactive)
normalized growth (S. cerevisiae deletion strains, locus YMR307W, strain GAS1, stronger effect = lower value): 0.393 (active) and 0.947 (inactive)
normalized growth (S. cerevisiae deletion strains, locus YNL067W, strain RPL9B, stronger effect = lower value): 0.925 (inactive)
normalized growth (S. cerevisiae deletion strains, locus YNL071W, strain lat1, stronger effect = lower value): 0.809 (active)
normalized growth (S. cerevisiae deletion strains, locus YNL153C, strain GIM3, stronger effect = lower value): 0.924 (inactive) and 0.687 (active)
normalized growth (S. cerevisiae deletion strains, locus YNL175C, strain NOP13, stronger effect = lower value): 0.868 (active)
normalized growth (S. cerevisiae deletion strains, locus YNL183C, strain NPR1, stronger effect = lower value): 0.933 (inactive)
normalized growth (S. cerevisiae deletion strains, locus YNL197C, strain WHI3, stronger effect = lower value): 0.789 (active)
normalized growth (S. cerevisiae deletion strains, locus YNL209W, strain ssb2, stronger effect = lower value): 0.925 (active)
normalized growth (S. cerevisiae deletion strains, locus YNL224C, strain SQS1, stronger effect = lower value): 0.972 (inactive)
normalized growth (S. cerevisiae deletion strains, locus YNL233W, strain BNI4, stronger effect = lower value): 0.803 (active)
normalized growth (S. cerevisiae deletion strains, locus YNL248C, strain rpa49, stronger effect = lower value): 0.969 (inactive)
normalized growth (S. cerevisiae deletion strains, locus YNL250W, strain rad50, stronger effect = lower value): 1.01 (inactive)
normalized growth (S. cerevisiae deletion strains, locus YNL271C, strain bni1, stronger effect = lower value): 0.999 (inactive)
normalized growth (S. cerevisiae deletion strains, locus YNL298W, strain CLA4, stronger effect = lower value): 1 (inactive)
normalized growth (S. cerevisiae deletion strains, locus YNL307C, strain MCK1, stronger effect = lower value): 0.986 (inactive)
normalized growth (S. cerevisiae deletion strains, locus YNL322C, strain KRE1 (second series), stronger effect = lower value): 1.06 (inactive)
normalized growth (S. cerevisiae deletion strains, locus YNL322C, strain KRE1, stronger effect = lower value): 0.921 (active) and 0.992 (inactive)
normalized growth (S. cerevisiae deletion strains, locus YNR049C, strain mso1, stronger effect = lower value): 1 (inactive)
normalized growth (S. cerevisiae deletion strains, locus YNR052C, strain pop2, stronger effect = lower value): 1.12 [resistant] (active)
normalized growth (S. cerevisiae deletion strains, locus YOL006C, strain TOP1, stronger effect = lower value): 0.632 (inactive)
normalized growth (S. cerevisiae deletion strains, locus YOL012C, strain htz1): 0.729 (inactive)
normalized growth (S. cerevisiae deletion strains, locus YOL147C, strain pex11, stronger effect = lower value): 1.19 [resistant] (active)
normalized growth (S. cerevisiae deletion strains, locus YOR001W, strain rrp6, stronger effect = lower value): 0.944 (inactive)
normalized growth (S. cerevisiae deletion strains, locus YOR061W, strain CKA2, stronger effect = lower value): 0.969 (inactive)
normalized growth (S. cerevisiae deletion strains, locus YOR069W, strain VPS5, stronger effect = lower value): 0.96 (inactive)
normalized growth (S. cerevisiae deletion strains, locus YOR070C, strain gyp1, stronger effect = lower value): 0.842 (active)
normalized growth (S. cerevisiae deletion strains, locus YOR080W, strain dia2, stronger effect = lower value): 0.904 (active)
normalized growth (S. cerevisiae deletion strains, locus YOR083W, strain WHI5 (second series), stronger effect = lower value): 0.751 (active)
normalized growth (S. cerevisiae deletion strains, locus YOR083W, strain WHI5, stronger effect = lower value): 0.88 (active)
normalized growth (S. cerevisiae deletion strains, locus YOR106W, strain vam3, stronger effect = lower value): 0.843 (active)
normalized growth (S. cerevisiae deletion strains, locus YOR136W, strain idh2, stronger effect = lower value): 1.03 (inactive)
normalized growth (S. cerevisiae deletion strains, locus YOR144C, strain elg1, stronger effect = lower value): 1.19 [resistant] (active)
normalized growth (S. cerevisiae deletion strains, locus YOR184W, strain ser1, stronger effect = lower value): 1.03 (inactive)
normalized growth (S. cerevisiae deletion strains, locus YOR231W, strain MKK1, stronger effect = lower value): 1.01 (inactive)
normalized growth (S. cerevisiae deletion strains, locus YOR265W, strain rbl2, stronger effect = lower value): 0.928 (active)
normalized growth (S. cerevisiae deletion strains, locus YOR270C, strain vph1, stronger effect = lower value): 0.666 (active)
normalized growth (S. cerevisiae deletion strains, locus YOR290C, strain snf2, stronger effect = lower value): 0.98 (inactive)
normalized growth (S. cerevisiae deletion strains, locus YOR316C, strain cot1, stronger effect = lower value): 1.02 (inactive)
normalized growth (S. cerevisiae deletion strains, locus YPL051W, strain arl3, stronger effect = lower value): 0.607 (active)
normalized growth (S. cerevisiae deletion strains, locus YPL055C, strain LGE1, stronger effect = lower value): 0.731 (active)
normalized growth (S. cerevisiae deletion strains, locus YPL078C, strain atp4, stronger effect = lower value): 0.866 (active)
normalized growth (S. cerevisiae deletion strains, locus YPL106C, strain sse1, stronger effect = lower value): 0.962 (inactive)
normalized growth (S. cerevisiae deletion strains, locus YPL240C, strain hsp82, stronger effect = lower value): 1.01 (inactive)
normalized growth (S. cerevisiae deletion strains, locus YPL256C, strain CLN2, stronger effect = lower value): 0.994 (inactive)
normalized growth (S. cerevisiae deletion strains, locus YPR119W, strain clb2, stronger effect = lower value): 1.06 (inactive)
normalized growth (S. cerevisiae deletion strains, locus YPR141C, strain kar3, stronger effect = lower value): 1.02 (inactive)
normalized growth (S. cerevisiae deletion strains, locus YPR163C, strain tif3, stronger effect = lower value): 1.04 (inactive)
normalized growth (S. cerevisiae deletion strains, locus YPR167C, strain met16, stronger effect = lower value): 1.06 (inactive)
normalized growth (S. cerevisiae deletion strains, strain wtn01, stronger effect = lower value): 1.03 (inactive)
normalized growth (S. cerevisiae strains, strain wild type, stronger effect = lower value): 0.904 (inactive)
